Structures can show the parent of a compound that is named as a salt.
Legend:
Conditions in all cases: incubation time: 27 h, anaerobic, 37 °C;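 for the amine columns active = adjusted P below 0.05 in both replicates with a change the same way and a mean fold change under 0.8 or over 1.25; inactive = the rest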
[1] = system: Clostridium sporogenes DSM 1664; assay: growth (OD595) fold change vs plate DMSO controls (fold change (ratio)); higher = more growth
Summary of the method: (§1)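 Growth is calculated as fold change against the median of the DMSO control wells on each plate. Readings at 595 nm from anaerobic mGAM cultures (96-well, 27 h, 37 °C) were blank-subtracted, background-corrected with 20 µM compound solutions in water, and converted to OD by a calibration factor of 5. Fold changes above 1.5 were recorded as NA, and results are means of 2 biological replicates.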

Escherichia coli IAI1 [2] = assay: as above
Summary of the method: as §1

[3] = system: Klebsiella aerogenes DSM 30053; assay: as above
Summary of the method: as §1

[4] = system: Ruminococcus gnavus DSM 108212; assay: as above
Summary of the method: as §1

[5] = system: Klebsiella aerogenes DSM 30053; assay: fold change of Histamine concentration vs plate DMSO controls (fold change (ratio)); higher = more amine produced, active = hit call of the paper (significant change in both replicates, either direction)
Summary of the method: (§2)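 Extracts of whole anaerobic mGAM cultures were analysed for amines by LC–triple-quadrupole MS with dynamic MRM and external calibration curves, with drift corrected within batch. Four gut strains were grown at 37 °C for 27 h in 80 µL wells with compounds at 20 µM final, sweeteners at 50 µM final. Each value expresses fold change over plate DMSO controls. The average of 2 biological replicates is shown.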

[6] = system: Clostridium sporogenes DSM 1664; assay: fold change of Tryptamine concentration vs plate DMSO controls (fold change (ratio)); higher = more amine produced, active = hit call of the paper (significant change in both replicates, either direction)
Summary of the method: as §2

[7] = system: Ruminococcus gnavus DSM 108212; assay: as above
Summary of the method: as §2

Escherichia coli IAI1 [8] = assay: fold change of Putrescine concentration vs plate DMSO controls (fold change (ratio)); higher = more amine produced, active = hit call of the paper (significant change in both replicates, either direction)
Summary of the method: as §2

[9] = system: Klebsiella aerogenes DSM 30053; assay: as above
Summary of the method: as §2

Escherichia coli IAI1 [10] = assay: fold change of Cadaverine concentration vs plate DMSO controls (fold change (ratio)); higher = more amine produced, active = hit call of the paper (significant change in both replicates, either direction)
Summary of the method: as §2

[11] = system: Klebsiella aerogenes DSM 30053; assay: as above
Summary of the method: as §2

[12] = system: Ruminococcus gnavus DSM 108212; assay: fold change of 2-Phenylethylamine concentration vs plate DMSO controls (fold change (ratio)); higher = more amine produced, active = hit call of the paper (significant change in both replicates, either direction)
Summary of the method: as §2

| SMILES | growth [1] | growth (Escherichia coli IAI1 [2]) | growth [3] | growth [4] | fold change of Histamine concentration [5] | fold change of Tryptamine concentration [6] | fold change of Tryptamine concentration [7] | fold change of Putrescine concentration (Escherichia coli IAI1 [8]) | fold change of Putrescine concentration [9] | fold change of Cadaverine concentration (Escherichia coli IAI1 [10]) | fold change of Cadaverine concentration [11] | fold change of 2-Phenylethylamine concentration [12] |
| --- | --- | --- | --- | --- | --- | --- | --- | --- | --- | --- | --- | --- |
| CCN1CCC[C@H]1CNC(=O)c1c(O)c(Cl)cc(Cl)c1OC [Raclopride] (20 µM) | 1.03 | 1.25 | 0.996 | 0.999 | 0.961 (inactive) | 1.06 (inactive) | 1 (inactive) | 1.19 (inactive) | 0.97 (inactive) | 0.944 (inactive) | 0.983 (inactive) | 0.991 (inactive) |
| N=C(N)NC(=N)NCCc1ccccc1 [Phenformin hydrochloride] (20 µM) | 0.958 | 1.01 | 1.07 | 0.756 | 1 (inactive) | 1.03 (inactive) | 1.03 (inactive) | 0.964 (inactive) | 1 (inactive) | 1.07 (inactive) | 1.01 (inactive) | 1.05 (inactive) |
| Oc1ccc(C2CNCCc3c2cc(O)c(O)c3Cl)cc1 (stereo not drawn) [Fenoldopam] (20 µM) | 1.08 | 0.952 | 0.998 | 0.973 | 1.02 (inactive) | 0.95 (inactive) | 1.03 (inactive) | 1.01 (inactive) | 0.988 (inactive) | 1.04 (inactive) | 0.987 (inactive) | 1.03 (inactive) |
| CN(C)CC/C=C1\c2ccccc2CSc2ccccc21 [Dosulepin hydrochloride] (20 µM) | 1.07 | 0.99 | 0.968 | 0.844 | 0.887 (inactive) | 1.17 (inactive) | 0.961 (inactive) | 1.03 (inactive) | 0.941 (inactive) | 1.01 (inactive) | 1.06 (inactive) | 0.952 (inactive) |
| CC(CNC1CCCCC1)OC(=O)c1ccccc1 (stereo not drawn) [Hexylcaine hydrochloride] (20 µM) | 1 | 0.961 | 1.01 | 1.02 | 1.02 (inactive) | 1.03 (inactive) | 1.01 (inactive) | 1 (inactive) | 0.988 (inactive) | 0.994 (inactive) | 0.984 (inactive) | 1.01 (inactive) |
| CC1=NN(c2ccccc2)C(=O)C1 [Edaravone] (20 µM) | 0.889 | 1.03 | 1.02 | 0.963 | 0.97 (inactive) | 0.939 (inactive) | 1.01 (inactive) | 1.03 (inactive) | 1.02 (inactive) | 0.986 (inactive) | 1.01 (inactive) | 0.984 (inactive) |
| CC=C(C)C(=O)OC1C(OC(C)=O)C2(CO)C(O)CC3(C)C(=CCC4C5(C)CCC(OC6OC(C(=O)O)C(OC7OC(CO)C(O)C(O)C7O)C(O)C6OC6OC(CO)C(O)C(O)C6O)C(C)(CO)C5CCC43C)C2CC1(C)C (stereo not drawn) [Beta-Escin] (20 µM) | 0.94 | 1 | 1.01 | 1.01 | 1.01 (inactive) | 0.988 (inactive) | 0.982 (inactive) | 0.986 (inactive) | 0.994 (inactive) | 1.01 (inactive) | 1 (inactive) | 0.953 (inactive) |
| CN1CCN2c3ncccc3Cc3ccccc3C2C1 (stereo not drawn) [Mirtazapine] (20 µM) | 1.09 | 1.01 | 1 | 1.11 | 0.963 (inactive) | 1.12 (inactive) | 1.06 (inactive) | 0.964 (inactive) | 0.983 (inactive) | 0.984 (inactive) | 1.02 (inactive) | 1.04 (inactive) |
| CC(C)COCC(CN(Cc1ccccc1)c1ccccc1)N1CCCC1 (stereo not drawn) [Bepridil hydrochloride] (20 µM) | 0.909 | 0.996 | 1.11 | 0.654 | 0.937 (inactive) | 0.913 (inactive) | 0.743 (active) | 1.03 (inactive) | 1.01 (inactive) | 1.01 (inactive) | 1.01 (inactive) | 0.824 (inactive) |
| O=C(CCCCC(=O)Nc1c(I)cc(I)c(C(=O)O)c1I)Nc1c(I)cc(I)c(C(=O)O)c1I [Iodipamide] (20 µM) | 0.854 | 1.01 | 0.982 | 0.98 | 1.04 (inactive) | 1.02 (inactive) | 0.925 (inactive) | 1.13 (inactive) | 1.02 (inactive) | 1.01 (inactive) | 0.989 (inactive) | 0.892 (inactive) |
| Cc1nn(C)c(Oc2ccccc2)c1/C=N/OCc1ccc(C(=O)OC(C)(C)C)cc1 (20 µM) | 1.15 | 1.03 | 1.02 | 0.998 | 0.993 (inactive) | 0.918 (inactive) | 1.04 (inactive) | 1.02 (inactive) | 1.06 (inactive) | 0.987 (inactive) | 1.03 (inactive) | 0.974 (inactive) |
| CC(=O)CC(c1ccccc1)c1c(O)c2ccccc2oc1=O (stereo not drawn) (20 µM) | 1.05 | 0.981 | 1 | 1.15 | 1.01 (inactive) | 0.979 (inactive) | 0.984 (inactive) | 1.01 (inactive) | 1 (inactive) | 0.995 (inactive) | 0.99 (inactive) | 0.99 (inactive) |
| COc1ccc(Cl)cc1C(=O)NCCc1ccc(S(=O)(=O)NC(=O)NC2CCCCC2)cc1 [Glibenclamide] (20 µM) | 1.19 | 1 | 1.04 | 1.04 | 0.91 (inactive) | 1.03 (inactive) | 1.06 (inactive) | 0.96 (inactive) | 0.964 (inactive) | 0.909 (inactive) | 1.03 (inactive) | 1.09 (inactive) |
| CN(CCCCCCCCCCN(C)C(=O)Oc1cccc([N+](C)(C)C)c1)C(=O)Oc1cccc([N+](C)(C)C)c1 [Demecarium bromide] (20 µM) | 0.744 | 0.974 | 1.04 | 0.614 | 0.986 (inactive) | 0.871 (inactive) | 1.06 (inactive) | 0.987 (inactive) | 1.01 (inactive) | 1.03 (inactive) | 1.01 (inactive) | 1.06 (inactive) |
| CS(=O)(=O)OCCCCOS(C)(=O)=O [Busulfan] (20 µM) | 0.951 | 1.07 | 0.991 | 1.09 | 0.992 (inactive) | 1.04 (inactive) | 1.11 (inactive) | 1.08 (inactive) | 0.962 (inactive) | 1.04 (inactive) | 1.04 (inactive) | 1.09 (inactive) |
| C=C(NC(=O)C(=C)NC(=O)c1csc(C2=N[C@@H]3c4csc(n4)[C@H]4NC(=O)c5csc(n5)[C@H]([C@](C)(O)[C@@H](C)O)NC(=O)[C@H]5CSC(=N5)/C(=C/C)NC(=O)[C@H]([C@@H](C)O)NC(=O)c5csc(n5)[C@]3(CC2)NC(=O)[C@H](C)NC(=O)C(=C)NC(=O)[C@H](C)NC(=O)[C@H]([C@@H](C)CC)N[C@@H]2C=Cc3c([C@H](C)O)cc(nc3[C@H]2O)C(=O)O[C@@H]4C)n1)C(N)=O [Thiostrepton] (20 µM) | 0.00647 | 1.05 | 1.14 | 0.164 | 0.968 (inactive) | 0.033 (active) | 0.0887 (active) | 1.03 (inactive) | 1.03 (inactive) | 1.02 (inactive) | 1.02 (inactive) | 0.084 (active) |
| CCOc1cc(N)c(Cl)cc1C(=O)NCC1CN(Cc2ccc(F)cc2)CCO1 (stereo not drawn) [Mosapride] (20 µM) | 1.14 | 0.963 | 0.978 | 1.08 | 1.05 (inactive) | 1.03 (inactive) | 0.938 (inactive) | 0.985 (inactive) | 1.02 (inactive) | 0.998 (inactive) | 0.992 (inactive) | 0.936 (inactive) |
| Cc1cccc(C)c1NC(=O)C(C)N (stereo not drawn) [Tocainide hydrochloride] (20 µM) | 0.909 | 1.02 | 0.994 | 1.06 | 1.06 (inactive) | 1.01 (inactive) | 1.02 (inactive) | 1.03 (inactive) | 1 (inactive) | 0.983 (inactive) | 0.976 (inactive) | 1.05 (inactive) |
| N=C(N)N1CCc2ccccc2C1 [Debrisoquin sulfate] (20 µM) | 1.11 | 1 | 1.02 | 1.13 | 1.01 (inactive) | 1.03 (inactive) | 1.02 (inactive) | 1.03 (inactive) | 1 (inactive) | 0.999 (inactive) | 0.993 (inactive) | 1.05 (inactive) |
| Cn1c(=O)c2[nH]cnc2n(C)c1=O [Aminophylline] (20 µM) | 0.81 | 0.991 | 0.955 | 0.972 | 0.965 (inactive) | 1.06 (inactive) | 0.972 (inactive) | 1.17 (inactive) | 1.02 (inactive) | 1.01 (inactive) | 1 (inactive) | 0.939 (inactive) |
| C=CC[N@@+]12CC[C@@]34c5ccccc5N5/C=C6/[C@H]7C[C@H]8[C@@]9(CC[N@@+]8(CC=C)C/C7=C/CO)c7ccccc7N(/C=C(/[C@@H](C[C@@H]31)/C(=C\CO)C2)[C@H]54)[C@@H]69 [Alcuronium chloride] (20 µM) | 1.09 | 0.982 | 1.01 | 1.26 | 1.04 (inactive) | 1.03 (inactive) | 1.05 (inactive) | 1.12 (inactive) | 0.99 (inactive) | 0.915 (inactive) | 1.02 (inactive) | 1.07 (inactive) |
| COc1ccccc1OCC(O)CO (stereo not drawn) [Guaifenesin] (20 µM) | 1.09 | 0.954 | 0.98 | 1.03 | 1.05 (inactive) | 1.04 (inactive) | 1.05 (inactive) | 1.04 (inactive) | 1.01 (inactive) | 0.991 (inactive) | 0.988 (inactive) | 1.1 (inactive) |
| NC[C@@H]1O[C@@H](O[C@H]2[C@H](O)[C@@H](O[C@H]3O[C@H](CO)[C@@H](O)[C@H](N)[C@H]3O)[C@H](N)C[C@@H]2N)[C@@H](O)[C@H](O)[C@H]1O [Kanamycin A sulfate] (20 µM) | 1.05 | 1.02 | 1.02 | 1.09 | 0.907 (inactive) | 1.06 (inactive) | 1.01 (inactive) | 1.02 (inactive) | 0.977 (inactive) | 0.97 (inactive) | 1.02 (inactive) | 1.03 (inactive) |
| NC1CCN(c2nc3c(cc2F)c(=O)c(C(=O)O)cn3-c2ccc(F)cc2F)C1 (stereo not drawn) [Tosufloxacin hydrochloride] (20 µM) | 0.0344 | 0.0566 | 0.173 | 1.45 | 0.0712 (active) | 0.0441 (active) | 0.532 (active) | 0.811 (inactive) | 0.642 (active) | 0.192 (active) | 0.978 (inactive) | 0.615 (active) |
